NOMO-1 viab: NOMO-1 AML cell viability reduction, primary screen, STK33 inhibitor project, CellTiter-Glo luminescence; AID 2330, 2010; inhibition, % (no concentration beside the values); NOMO-1 AML viability, 72 h; actives 7.5% (n = 37,000); in the data active = inhibition above about 80%; inconclusive = no clear call, values can overlap the other calls
MITF inh: inhibitors of MITF, primary screen, MITF inhibitor project, cell-based, luminescence; TRPM1 promoter luciferase, 24 h; inhibition, % (test concentration not listed); actives 0.28% (n = 37,000); AID 2240, 2010; in the data active = inhibition above about 85%; inconclusive = no clear call, values can overlap the other calls; inactive = below about 68%;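 also: human melanocyte line stably carrying TRPM1 promoter luciferase reporter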
Hedgehog inh: Hedgehog pathway signaling inhibitors, primary screen, luminescence, Shh-LIGHT2 cells, Gli-luciferase; Shh-LIGHT2 Gli-luciferase reporter, 30 h; inhibition, % (no concentration beside the values); actives 2.1% (n = 22,000);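 active = mean inhibition across valid replicates above about 65%, limit read from the data; inconclusive = mean under the limit, yet half or more replicates past it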;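 also: pathway switched on by Shh-conditioned medium diluted 1 in 25 in low serum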
Numbers without * were called inactive; ? = inconclusive; / = no result given. This is a sample that favours compounds with a hit; in the whole collection about 8.1% have one here.

SMILES | NOMO-1 viab | MITF inh | Hedgehog inh
Cc1c(S(=O)(=O)c2ccc(Cl)cc2)csc1C(=O)N(c1ccccc1)S(C)=O (stereo not given) | 66 | 25 | 88*
C[C@H]1CN([C@@H](C)CO)C(=O)c2cc(NC(=O)C3CCCCC3)ccc2O[C@H]1CN(C)Cc1ccc(Oc2ccccc2)cc1 | 42 | 22 | 1
C[C@H]1CN([C@@H](C)CO)C(=O)Cc2cc(NC(=O)Nc3ccccc3)ccc2O[C@H]1CN(C)Cc1ccccc1 | 65 | -14 | 26
C[C@@H]1CN([C@@H](C)CO)C(=O)c2cc(NC(=O)Cc3cn(C)c4ccccc34)ccc2O[C@H]1CN(C)Cc1ccc2c(c1)OCO2 | 36 | 27 | /
C[C@H](CO)N1C[C@H](C)[C@@H](CN(C)Cc2ccc(C(F)(F)F)cc2)Oc2c(NC(=O)Nc3ccc(F)cc3)cccc2C1=O | 113* | 21 | -41
Cn1c(SCC(=O)Nc2ccc(Cl)cc2)nc2sc3c(c2c1=O)CCCC3 | 2 | 9 | /
CC12CCC3c4ccc(OC(=O)c5ccccc5)cc4CCC3C1CCC2O (stereo not given) | 30 | 16 | -9
COC1OC(OC)C(O)(CC[C@@]2(O)[C@H](C)C[C@@H](O)C3[C@@](C)(CO)CCC[C@]32C)C1O (stereo not given in full) | 82* | -38 | 5
NC(=O)COc1ccc(C2NC(=S)NC(c3ccccc3)=C2C(=O)c2ccccc2)cc1 (stereo not given) | 5 | -3 | /
O=C(COc1ccc(C(=O)Nc2ccc(F)cc2)cc1)Nc1cc(Cl)cc(Cl)c1 | 49 | -33 | /
O=C(c1ccc([N+](=O)[O-])cc1)N(Cc1cc2ccccc2[nH]c1=O)c1ccccc1 | 35 | 40 | /
CC1(C)CC(=O)C2=C(C1)N(CC1CCCO1)C(=O)C2(NC(=O)c1ccccc1)C(F)(F)F (stereo not given) | 7 | -9 | /
CC(C)=CCc1cc2c(cc1O)O[C@H]1c3ccc(O)c(O)c3OC[C@@H]21 | 105* | -11 | 23
COc1ccc(CN2CCN(Cc3cccc(OC)c3OC)CC2)c(OC)c1 | 24 | -8 | /
Cn1c(SCC(=O)Nc2cccc(C(F)(F)F)c2)nnc1-c1cc2cc(Cl)ccc2o1 | 14 | -16 | /
C[C@H](CO)N1C[C@H](C)[C@H](CN(C)S(=O)(=O)c2ccc(Cl)cc2)Oc2c(NC(=O)NC3CCCCC3)cccc2C1=O | 120* | 63 | 122*
COc1ccc(-n2c(-c3ccc(Cl)cc3)n[nH]c2=S)cc1 | 1 | -17 | 5
O=C(CSc1nnc(-c2cccnc2)n1-c1cccc(C(F)(F)F)c1)c1ccc(F)cc1 | 17 | 22 | /
C[C@@H]1CN([C@@H](C)CO)C(=O)c2cccc(NC(=O)c3ccc(-c4nccs4)cc3)c2O[C@H]1CN(C)Cc1ccccc1 | 88* | 64 | 1
Cn1c(SCc2ccc(C(F)(F)F)cc2)nnc1-c1ccc(OCC(F)(F)F)nc1 | 28 | 26 | 74*
COc1ccc(CCNC(=S)n2cc(C)cn2)cc1OC | 111* | 55 | /
COc1ccc(N(C(C)C(=O)Nc2ccccc2Cl)S(C)(=O)=O)cc1 (stereo not given) | 9 | 14 | /
CCN(CC)C(=S)Oc1ccc(I)cc1 | -4 | -41 | -38
Nc1ccc(OCC(O)C[n+]2ccccc2)cc1 (stereo not given) | 2 | -2 | /
O=C(CSc1nnc(-c2cccnc2)n1-c1ccccc1)NCc1ccccc1 | -11 | -20 | 38
SMILES | NOMO-1 viab | MITF inh | Hedgehog inh
C[C@H]1CN([C@@H](C)CO)C(=O)c2cccc(NC(=O)c3ccc(-c4nccs4)cc3)c2O[C@H]1CN(C)Cc1ccncc1 | 12 | -8 | 29
C[C@H]1CN([C@@H](C)CO)C(=O)Cc2cc(NS(=O)(=O)c3ccc(F)cc3)ccc2O[C@H]1CN(C)Cc1ccc(Cl)c(Cl)c1 | ? | -10 | 51
Cc1ccc(NC(=O)Cn2cc(C(=O)c3cccs3)c3ccccc32)cc1Cl | 35 | 30 | /
Cc1cc(=O)[nH]c(SCC(=O)c2cc(C(C)(C)C)c(O)c(C(C)(C)C)c2)n1 | 17 | 29 | /
CC(=O)C1C(=O)C2C3c4c[nH]c5cccc(c45)CC3C(C)(C)N2C1=O (stereo not given) | 10 | -36 | 25
O=C(Oc1cccc(OC(=O)c2ccccc2F)c1)c1ccccc1F | 26 | -4 | /
OC(Cc1ccccc1)(c1ccccc1)c1ccccc1N=Cc1ccc2c(c1)OCO2 (stereo not given) | 91* | 15 | 15
CC(C)(C)c1ccc(OCC(=O)Nc2ccccc2C(N)=O)c(Br)c1 | 23 | -90 | /
Cc1cccc(N=Cc2c(O)n(-c3ccccc3)c(=O)c3ccccc23)c1 | 91* | -18 | -11
N#Cc1c(NC(=O)c2cc(S(=O)(=O)N3CCOCC3)cs2)sc2c1CCCC2 | 3 | 23 | /
C[C@H](CO)N1C[C@H](C)[C@H](CN(C)S(=O)(=O)c2ccc(Cl)cc2)Oc2ccc(NC(=O)NC3CCCCC3)cc2CC1=O | 119* | 26 | -10
Clc1ccc(-c2ncc3ccccn23)cc1 | 129* | 4 | /
C[C@H]1CN([C@@H](C)CO)C(=O)c2cccc(NC(=O)Nc3ccc(C(F)(F)F)cc3)c2O[C@@H]1CN(C)Cc1ccc(C(F)(F)F)cc1 | 113* | 30 | -13
N#CC(C(=O)c1ccccc1Cl)=C1SCCCS1 | 114* | -1 | 23
COc1ccc(S(=O)(=O)Nc2ccc3c(c2)CC(=O)N([C@@H](C)CO)C[C@H](C)[C@@H](CN(C)Cc2ccc(Oc4ccccc4)cc2)O3)cc1 | 64 | 13 | 18
O=C(CSc1nc2ccccc2o1)N1N=CCC1c1ccccc1 (stereo not given) | 7 | -41 | /
CC1(C)ONC(=O)N(c2ccccc2)C1=O | 9 | -14 | -11
CN(C)S(=O)(=O)c1ccc(NC(=O)CCC(=O)O)cc1 | 4 | -25 | /
Cc1nnc(SCC(=O)Nc2cccc3ccccc23)s1 | 7 | 13 | /
COc1ccc(/C=C2\Cc3ccccc3C2=O)cc1 | -2 | -4 | /
COc1ccc(OC)c(NC(=O)Cn2cc(C(C)=O)c3ccccc32)c1 | 46 | 31 | /
COc1ccc(NC(=O)Nc2ccc3c(c2)C(=O)N([C@H](C)CO)C[C@H](C)[C@H](CN(C)Cc2ccc(Cl)c(Cl)c2)O3)cc1 | 109* | 28 | 7
Nc1nonc1-c1nc2ccccc2n1CC(=O)Nc1cccc(Cl)c1Cl | 119* | 32 | /
C=C(C)C(=O)Nc1ccc2c(c1)C(=O)NC2=O | -19 | -11 | /
C[C@H](CO)N1C[C@H](C)[C@H](CN(C)CC2CCCCC2)Oc2ccc(NC(=O)Nc3ccccc3)cc2CC1=O | 106* | -14 | 3
NC(=O)CSc1nc2ccccc2[nH]1 | 16 | 1 | /

Screens (PubChem)
